Compounds without any hit were thinned out: in the full panel of roughly 79,000, 15% have a hit. A number with no mark means an inactive call. Active and inactive are the calls of the source. Rule as the data show it: active = growth inhibition above about 70%; inactive = the rest.
Columns and labels:
[1] = NCI Yeast Anticancer Drug Screen. Data for the rad50 strain (AID 155);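 also: 0% = growth of vehicle-only cultures of the same strain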; conditions: S. cerevisiae rad50 strain growth inhibition; at 50.0 µM; hits give high values
Outline: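 Yeast carrying a defined DNA repair defect were exposed to test compounds, and growth was compared with vehicle-treated controls to give percent inhibition.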

[2] = NCI Yeast Anticancer Drug Screen. Data for the mec2-1 strain (AID 157); conditions: S. cerevisiae mec2-1 strain, at 50.0 µM, hits give high values
Outline: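 Readout is yeast growth inhibition, normalised to vehicle-treated controls, in the mec2-1 strain exposed to compound.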

[3] = NCI Yeast Anticancer Drug Screen. Data for the sgs1 mgt1 strain (AID 161);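 also: 0% = growth of cultures given vehicle only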; conditions: S. cerevisiae sgs1 mgt1 strain, at 50.0 µM, hits give high values
Outline: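 Yeast cells carrying a defined DNA-repair defect were exposed to test compounds. Growth inhibition was measured relative to vehicle-treated controls.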

[4] = NCI Yeast Anticancer Drug Screen. Data for the cln2 rad14 strain (AID 165);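 also: 0% = growth equal to vehicle treated cultures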; conditions: S. cerevisiae cln2 rad14 strain, at 50.0 µM, hits give high values
Outline: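 Relative to vehicle controls, growth inhibition of compound-treated cln2 rad14 yeast was recorded.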

[5] = NCI Yeast Anticancer Drug Screen. Data for the bub3 strain (AID 167); conditions: S. cerevisiae bub3 mutant strain, at 50.0 µM, hits give high values
Outline: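 Compounds were applied to a genetically altered yeast strain carrying a cell-cycle control defect. Growth inhibition was scored against vehicle-treated controls.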

[6] = NCI Yeast Anticancer Drug Screen. Data for the mlh1 rad18 strain (AID 175); conditions: S. cerevisiae mlh1 rad18 strain growth inhibition; at 50.0 µM; hits give high values
Outline: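 Test agents were incubated with a yeast strain of defined genotype (DNA damage repair defect). Inhibition of growth was derived by comparison with vehicle-exposed cultures.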

Compound	growth inhibition [1] [%]	growth inhibition [2] [%]	growth inhibition [3] [%]	growth inhibition [4] [%]	growth inhibition [5]	growth inhibition [6] [%]
C=C(C)[C@@]1(OC(=O)c2cc([N+](=O)[O-])cc([N+](=O)[O-])c2)C[C@@H]2CCCC[C@@H]21	-43.5	-26.1	-15.8	5.8	-7.9%	2.1
CCCc1c(C)nc2scc(-c3ccccc3)n2c1=O	38.7	16.5	55.1	37.4	39.4%	34
CCCCNC(=O)c1c(Cl)c(Cl)c(Cl)c(Cl)c1C(=O)O	37.3	17.1	4.85	17.5	16.5%	28.2
O=C(OCC(Br)C(Br)c1ccccc1)c1ccccc1 (configuration not stated)	-13.3	-12.6	-2	-1.4	73.6% (active)	-27.6
CCCCCCC(=O)/C=C/c1ccc(Cl)cc1	11.9	-22.1	-3.1	-6.5	16.2%	-15.6
CCCCCCCCCCCCOC(=O)NCCCl	-53	-106	-57	-224	-27.6%	-60.1
CC(C)CC(C#N)C(=O)O (configuration not stated)	-1.45	-1.95	-5.15	5.45	-4.35%	2.1
CN(/N=C1\C(=O)Nc2ccccc21)c1ccccc1	4.65	-3.15	13.6	-37.9	3.85%	17.6
O=C(CN=C(CN(c1ccccc1)c1ccccc1)Oc1c(Cl)cc(Cl)cc1Cl)N1c2ccccc2Sc2ccccc21	4.75	-10.8	36.5	-36.2	-14.7%	7.8
N#C/C(C(=N)c1ccccc1)=C1\SS/C(=C(\C#N)C(=N)c2ccccc2)S1	7.2	2.35	7.6	23.7	3.7%	-4.45
CCCCCC(=O)/C=C/Sc1n[nH]c(=O)[nH]c1=O	60.5	41.1	64.2	27.9	55%	62.1
CC(=O)CC(=O)NCCCN1CCCCC1	-28.7	-52.1	-30.4	-5.1	-34.4%	-33.4
O=C1CN(C=C(C(=O)c2ccccc2)C(=O)c2ccccc2)C(=S)N1	-61.5	-31.7	-19.2	-39	-8.2%	-30.4
O=C(O)C1CCN(C(=O)Cc2c3ccccc3cc3ccccc23)CC1	20.9	3.9	-3.45	-2.5	-6.85%	22.7
Cc1ccc(C2=Nc3cccc4cccc(c34)N2)cc1	-40	-71.7	-26.3	11.1	-2.2%	-8.85
O=c1[nH]cc([N+](=O)[O-])c(=O)[nH]1	14.3	13.1	8.25	14.7	16.9%	11.2
CN1C(=O)CC2(C)c3cc(O)cc(Br)c3N(C)C12 (configuration not stated)	6.6	-10.5	8.45	10.5	-6.25%	17.7
Cc1ccc(NC(=O)CCC(=O)C(C#N)c2ccc(Cl)cc2)cc1C (configuration not stated)	-8.25	-7.95	8.55	4.75	8.4%	0.25
Nc1c(S(=O)(=O)O)cc(Nc2cccc(S(=O)(=O)/C=C/S(=O)(=O)O)c2)c2c1C(=O)c1ccccc1C2=O	8.4	-28.9	-1.2	-2.45	0.85%	-14.2

Compound	growth inhibition [1] [%]	growth inhibition [2] [%]	growth inhibition [3] [%]	growth inhibition [4] [%]	growth inhibition [5]	growth inhibition [6] [%]
CCCCCC(=O)N1CCOCC1	11.2	10.8	5.6	-6.35	-21.4%	9
O=[N+]([O-])c1ccc(N=N/C(Cc2ccccc2)=N\Nc2ccccc2)cc1	31.4	12.9	-0.2	22.6	-10.4%	4.65
CNC(=O)O[C@H]1C(=O)O[C@@H]2C[C@H]3C(C)=C(O)C(=O)C[C@]3(C)[C@H]3[C@@H](O)[C@H](O)[C@@]4(C(=O)OC)OC[C@]32[C@@H]14	24.9	16.4	1.95	7.3	14.9%	16.9
COc1nc(NCCO)nc(OC)n1	3.35	-2.5	-16.5	-29.6	4.65%	-4.85
C/C=N\N1C(=O)c2ccccc2C1=O	11.5	13.7	13.8	9.1	19.4%	14.8
CCCCCCCCCCNC(=O)C(OC(C)=O)C(OC(C)=O)C(OC(C)=O)C(COC(C)=O)OC(C)=O (configuration not stated)	29.4	12.6	19.3	32.1	10.2%	40.4
COC(=O)C(C#N)(CCC(=O)c1ccccc1)CCC(=O)c1ccccc1	13.3	17.3	10.2	-8.65	17.8%	9.8
O=C1NC(=S)N/C1=C/c1ccc2c(c1)CCC2	13.9	-20.2	20.6	12.4	31.8%	12.7
CN(C)c1ccc(/C=N/N(Cc2ccccc2)c2ccccc2)cc1	-14.4	-29.1	3.2	-11.6	11.3%	10.2
CC1C(=O)C23CC1CCC2C12COC(O)C1C(C)(C)C(O)CC2OC3=O (configuration not stated)	-10.4	-5.95	-12.7	17.1	-43.6%	-16.4
CC(C)(C)SC1C(O)C(CO)OC1n1ccc(Nc2ccccc2)nc1=O (configuration not stated)	-17.9	10.8	-24.6	-15.8	1.55%	4.65
Nc1ccc(C2NC=CN2)cc1	-12.1	-7.65	-0.7	29.8	-3.15%	-1.65
CCSc1sc(=Nc2ccc(N=c3sc(C)c(SC)s3)cc2)sc1-c1ccc(C)cc1	-33.6	-0.75	-11.2	-39.1	2.25%	-5.2
CCCCCCCC(=O)NC(O)C(Cl)(Cl)C(C)Cl (configuration not stated)	31.1	-6.35	3.35	-21.4	-1.55%	9.35
COC(=O)C(C(=O)C(=O)Nc1cccc(O)c1)c1nc2ccc(Cl)cc2[nH]c1=O (configuration not stated)	-19	-3.95	-41.3	2.55	-8.65%	-13.9
O=C1CC(O)C2C(=O)c3c(c(Cl)c4ccccc4c3O)C(=O)C2C1 (configuration not stated)	12.1	12.4	10.2	4.75	3.85%	20.3
CSc1cc(/C=C/c2ccccc2)ccc1N	1	1.5	-9.45	-33.5	5.25%	2
O=C1NC(=S)S/C1=C\c1ccc2c(c1)OCO2	-22.1	-21.3	-4.8	-2	-8.05%	-7.55

Reference: PubChem BioAssay (NCI)
